# “And” between values parts separate entries of the source, which are not always exact repeats. Equal entries are not always repeated.
# Biological target: Catechol O-methyltransferase (Homo sapiens) (UniProt P21964)
# Assay: Confirmatory Screen for Target Class Profiling of Small Molecule Inhibitors of Methyltransferases (AID 1745852); on activity change, negative = inhibition: on the % scale 0 is the no-effect control and ±100 the full control effect
# Conditions: MTase-Glo luminescence, SAH detection, recombinant enzyme; measured here: COMT max response; stronger effect = lower value
# Catechol O-methyltransferase (Homo sapiens), sequence (P21964 whole entry, looked up): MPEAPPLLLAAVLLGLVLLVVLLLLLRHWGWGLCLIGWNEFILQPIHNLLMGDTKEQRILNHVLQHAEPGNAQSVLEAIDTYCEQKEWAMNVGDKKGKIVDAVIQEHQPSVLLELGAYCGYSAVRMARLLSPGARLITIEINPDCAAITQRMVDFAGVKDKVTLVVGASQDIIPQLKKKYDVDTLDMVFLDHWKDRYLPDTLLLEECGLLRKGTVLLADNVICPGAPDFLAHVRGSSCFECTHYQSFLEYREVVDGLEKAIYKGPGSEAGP
row,Structure (SMILES),activity
1,CCN(CC)CCCCNc1ncc2cc(-c3c(Cl)cccc3Cl)c(NC(=O)NC(C)(C)C)nc2n1,-7.59% and -2.1%
2,COC(=O)C1=C(C)NC(C)=C(C(=O)OC)C1c1cccc(NC(=O)NCCCN2CCC(c3cccc(OC)c3)CC2)c1,-1.21% and -6.68%
3,Oc1cc(O)cc(/C=C/c2ccc(O)c(O)c2)c1,119%
4,COc1cc(/C=C/C(=O)CC(=O)/C=C/c2ccc(O)c(OC)c2)ccc1O,-53.7%
5,CCOC(=O)N1CCN(/[N+]([O-])=N/Oc2ccc([N+](=O)[O-])cc2[N+](=O)[O-])CC1,-99.7%

# Biological target: Guanidinoacetate N-methyltransferase (Homo sapiens) (UniProt Q14353)
# Assay: as above
# Conditions: MTase-Glo luminescence, SAH detection, recombinant enzyme; activity change, negative = inhibition: at 57.3 µM (top of the series)
row,Structure (SMILES),"activity change, negative = inhibition"
1,CCN(CC)CCCCNc1ncc2cc(-c3c(Cl)cccc3Cl)c(NC(=O)NC(C)(C)C)nc2n1,0.993% and 9.36%
2,COC(=O)C1=C(C)NC(C)=C(C(=O)OC)C1c1cccc(NC(=O)NCCCN2CCC(c3cccc(OC)c3)CC2)c1,0% and 10.5%
3,Oc1cc(O)cc(/C=C/c2ccc(O)c(O)c2)c1,-14.6%
4,COc1cc(/C=C/C(=O)CC(=O)/C=C/c2ccc(O)c(OC)c2)ccc1O,-2.93%
5,CCOC(=O)N1CCN(/[N+]([O-])=N/Oc2ccc([N+](=O)[O-])cc2[N+](=O)[O-])CC1,-4.08%
